In the library only some 19% were active in any assay of this set; here they are far more common.
HepG2 viability: qHTS for Inhibitors of TGF-b: Cytotox Counterscreen; hit rate 0.76% among 410,000; Potency, µM (series often up to 46.1 µM), hits mostly cytotoxic; AID 588856, 2011; HepG2 CAGA-GFP viability, ATP luminescence, 18 h
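HepG2 CAGA-GFP cells (1000/well, DMEM with 1% FBS) received compound, then TGF-beta at 500 pg/mL final, and were incubated 18 hours at 37 degrees C. Viability was read by CellTiter-Glo luminescence. Media-only wells were set as complete cell-killing and DMSO as no toxicity.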
TGFb inhibitor: qHTS for Inhibitors of TGF-b; AID 588855, 2011; hit rate 1.2% among 410,000; HepG2 CAGA-GFP TGF-b/SMAD3 reporter, GFP fluorescence, 18 h; TGF-beta stimulated, 500 pg/mL final; Potency, µM (titrated, usually from 46.1 µM), hits mostly inhibitors; note: nearly all actives have a fitted effect of over 65% in size
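Inhibition of TGF-beta-driven CAGA-GFP reporter expression in HEPG2 cells is measured by cellular GFP fluorescence after 18 h stimulation with 500 pg/mL recombinant TGF-beta in 1% FBS medium at 37 degrees C.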
TDP1 inh: qHTS Assay for Inhibitors of Tyrosyl-DNA Phosphodiesterase (TDP1); AID 485290, 2010; hit rate 0.28% among 350,000; recombinant TDP1, AlphaScreen DNA substrate cleavage; Potency, µM (top dose mostly 130 µM), hits mostly inhibitors; note: nearly all actives have a fitted effect of over 40% in size
Target sequence (Q9NUW8 whole entry, looked up): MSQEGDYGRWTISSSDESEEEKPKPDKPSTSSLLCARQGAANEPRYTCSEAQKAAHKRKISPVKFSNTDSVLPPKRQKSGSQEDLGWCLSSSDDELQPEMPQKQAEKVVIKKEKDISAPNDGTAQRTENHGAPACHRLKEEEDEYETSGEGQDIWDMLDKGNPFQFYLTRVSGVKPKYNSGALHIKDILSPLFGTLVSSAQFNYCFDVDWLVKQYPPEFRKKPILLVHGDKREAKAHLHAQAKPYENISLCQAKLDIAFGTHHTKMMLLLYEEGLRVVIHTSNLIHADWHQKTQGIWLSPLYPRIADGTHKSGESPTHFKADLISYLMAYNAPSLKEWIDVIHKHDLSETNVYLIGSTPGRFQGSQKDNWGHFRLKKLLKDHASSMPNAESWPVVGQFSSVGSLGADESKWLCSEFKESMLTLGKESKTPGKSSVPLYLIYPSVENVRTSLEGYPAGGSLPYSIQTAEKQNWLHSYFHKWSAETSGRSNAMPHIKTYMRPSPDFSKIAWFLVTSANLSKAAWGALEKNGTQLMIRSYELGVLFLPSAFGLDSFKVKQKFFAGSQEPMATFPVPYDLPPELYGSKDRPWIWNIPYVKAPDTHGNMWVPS
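Compounds were preincubated with Tdp1 (1 nM final) for 15 min at room temperature before substrate (15 nM final) started a 5 min reaction; beads (10 ug/ml final) were then added for 10 min before AlphaScreen detection.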
IL1B secr inh: qHTS for Inhibitors of Inflammasome Signaling: IL-1-beta AlphaLISA Primary Screen. THP-1 LPS/ATP IL-1B secretion, AlphaLISA, 16 h; stronger effect = lower value. hit rate 4.7% among 360,000. AID 743279, 2014. activity change, % at 57.5 µM; in the data active = activity change below about -50%; inconclusive = mostly about -30% to -49%
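THP-1 cells pretreated 1 hr with compounds (up to 57.5 uM final), then stimulated with LPS (250 ng/mL final) plus ATP (1.25 mM final); secreted IL-1B measured by AlphaLISA after 16 hr, decreased signal indicating inhibition.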
DT40 TDP1 CPT: qHTS for Inhibitors of human tyrosyl-DNA phosphodiesterase 1 (TDP1): qHTS in cells in presence of CPT | chicken DT40 Tdp1-/-;hTDP1 cells + 20 nM CPT, ATP luminescence, 48 h | hit rate 12% among 420,000 | Potency, µM (top dose mostly 46.2 µM), hits mostly inhibitors; note: nearly all actives have a fitted effect of over 55% in size
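Chicken DT40 Tdp1-/- cells complemented with human TDP1, 400 cells/well, exposed to compounds plus 20 nM camptothecin for at least 48 h at 37 C; viability read as ATP content by CellTiter-Glo luminescence.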
DT40 TDP1 no CPT: qHTS for Inhibitors of human tyrosyl-DNA phosphodiesterase 1 (TDP1): qHTS in cells in absence of CPT; DT40 Tdp1-/- hTDP1 cells, no CPT, ATP luminescence, 48 h; Potency, µM (titrated, usually from 46.2 µM), most hits filed as inhibitors; hit rate 15% among 420,000; AID 686978, 2013; note: nearly all actives have a fitted effect of over 55% in size
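DT40 Tdp1-/-;hTDP1 cells, no CPT (DMSO vehicle only), 400 cells/well; compounds pin-transferred; ≥48 hr, 37 °C; CellTiter-Glo 30 min RT dark, luminescence read.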
Numbers stand for hits; - = inactive; ? = inconclusive; . = not tested or not shown; [ ] = dose if it differs, or a comment. Unless noted, calls come from the whole dose curve; as a rule, active = well fitted curve in the direction sought with a large enough effect; inconclusive = small, poorly fitted or top-dose-only effect, or another doubt; inactive = no such curve, though single readings can be large; an effect the other way counts as inactive or inconclusive.

SMILES	HepG2 viability	TGFb inhibitor	TDP1 inh	IL1B secr inh	DT40 TDP1 CPT	DT40 TDP1 no CPT
CCOc1ccccc1-c1noc(CSc2nnc(-c3ccccc3)n2-c2cccc(C)c2)n1	-	-	-	.	?	20.6µM
CC(C)C[C@H](NC(=O)c1[nH]cnc1C(=O)N[C@@H](Cc1ccccc1)C(=O)OC(C)(C)C)C(=O)OCc1ccccc1	-	?	.	-	?	23µM
CCc1ccccc1NC(=O)Cn1c(=O)n(CCc2ccccc2)c(=O)c2sc3ccccc3c21	-	-	-	.	-	?
Cc1ccc(CNC(=O)c2cccc(-n3cnc4cccnc43)c2)cc1	-	?	-	.	?	?
CC(=O)Nc1ccc(S(=O)(=O)Nc2cccc(-c3nc4cc(C)ccc4o3)c2)cc1	-	-	.	-	21µM	21µM
Cc1nn(C)cc1CN1CCOc2ccc(CN3CCC(Oc4cccnc4)CC3)cc2C1	.	.	.	.	-[9.04 µM]	?
COc1ccc([C@H]2CC(=O)C=C(c3ccc(NC(C)=O)cc3)C2)cc1OC	-	?	-	?	?	?
CC1=C(C(=O)Nc2ccccc2C)C(c2ccccn2)n2ncnc2N1 (stereo not drawn)	-	-	-	.	-	-
O=C(C1CCCN(S(=O)(=O)c2cccc3nonc23)C1)N1CCN(c2cccc(C(F)(F)F)c2)CC1 (stereo not drawn)	-	-	-[12.3 µM]	.	15µM	12µM
COc1ccc(CN2C(=NC(=O)C3CCCO3)SC3CS(=O)(=O)CC32)cc1OC (stereo not drawn)	-	-	-	-	-	-
O=C(O)CCn1ccc2cc(S(=O)(=O)N3CCCCC3)ccc21	-	-	-	.	-	-
O=C(NC(NC(=S)Nc1ccccc1Cl)C(Cl)(Cl)Cl)c1cccc(Cl)c1 (stereo not drawn)	-	?	-	-87	4.6µM	8.2µM
Cc1cccc2sc(N(CCN(C)C)C(=O)c3ccc4c(c3)OCCO4)nc12	-	-	-	.	?	?
COC(=O)c1ccc(C2c3c(oc4ccc(C)cc4c3=O)C(=O)N2Cc2ccc3c(c2)OCO3)cc1 (stereo not drawn)	-	?	-	.	-	-
Cc1cccc2cc(CN(Cc3cccs3)C3(c4nnnn4C4CCCC4)CCCC3)c(=O)[nH]c12	-	-	-	-	?	21µM
COC(=O)N1CCC2(CC1)CN(C(=O)Nc1ccccc1)C2	.	.	.	.	-	-
COC(=O)[C@@H]1C[C@@]2(O)[C@H](O)[C@H](O)[C@H](O)C[C@H]2N1Cc1ccc(N2CCN(C)CC2)cc1	.	.	-	.	.	.
CC(=Nc1ccc(C)cc1C)c1sc2ccccc2c1O	-	-	-	-	?	18µM
CC(OC(=O)Cc1c(F)cccc1Cl)C(=O)NC1CCCCC1C (stereo not drawn)	-	-	-	-	-	?
O=S1(=O)CCO[C@H]2CCCC[C@@H]2N1Cc1ccccc1F	-	-	.	.	?	?
Cc1ccc(S(=O)(=O)CCSc2n[nH]c(=O)n2-c2ccc3c(c2)OCCO3)cc1	-	-	.	?	?	20.6µM
O=C(NCc1ccccc1)c1cc2ccc3cccnc3c2[nH]1	-	-	-	.	?	?
COc1ccc(CNC(=O)Cc2c(C)c3ccc(O)cc3oc2=O)cc1	-	-	-	.	-	-
CCOC(=O)N1CCN(C(=O)c2cc3c(-c4cccc(OC)c4)nn(C)c3s2)CC1	-	-	.	-67	?	23µM
NCCCCCCNS(=O)(=O)c1ccc2c(Cl)cccc2c1	-	?	-	.	13µM	11µM

Compound activity (PubChem)
